Each structure is given as a SMILES string. About 2,100 (0.58%) of roughly 360,000 compounds were called active. This excerpt belongs to a sample that is enriched for actives. A number with no mark means an inactive call.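 The calls were made as follows: active = inhibition above a per-plate cutoff, the mean of that plate's test compounds plus 3 SD (cut at about 27% in these data); inactive = the rest.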

Chain of Muscarinic acetylcholine receptor M5 (Homo sapiens) (P08912 whole entry, looked up): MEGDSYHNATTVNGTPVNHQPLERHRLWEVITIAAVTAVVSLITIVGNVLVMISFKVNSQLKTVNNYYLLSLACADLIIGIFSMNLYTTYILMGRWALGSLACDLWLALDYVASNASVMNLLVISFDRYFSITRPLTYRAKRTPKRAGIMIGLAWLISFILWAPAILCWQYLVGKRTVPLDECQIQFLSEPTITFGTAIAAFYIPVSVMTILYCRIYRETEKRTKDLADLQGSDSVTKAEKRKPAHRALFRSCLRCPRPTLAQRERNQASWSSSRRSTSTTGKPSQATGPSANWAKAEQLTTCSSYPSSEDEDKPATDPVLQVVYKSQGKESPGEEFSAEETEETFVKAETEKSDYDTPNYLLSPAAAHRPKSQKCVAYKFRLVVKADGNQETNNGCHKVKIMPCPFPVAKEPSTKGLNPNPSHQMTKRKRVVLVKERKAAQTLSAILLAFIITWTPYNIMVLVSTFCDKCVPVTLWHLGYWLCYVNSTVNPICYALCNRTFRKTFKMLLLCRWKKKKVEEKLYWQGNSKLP

The experiment has as its target Muscarinic acetylcholine receptor M5 (Homo sapiens) (UniProt P08912). Nature of the experiment: CHRM5 blockers of acetylcholine calcium response – CHO cells, Fluo-8 calcium fluorescence, primary screen (AID 624040).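 Also: 0% = acetylcholine EC80 with DMSO and 100% = DMSO without agonist.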 As to conditions: CHO-hM5 cells, ACh EC80, at 3 µM, hits give high values.
Turning to `CC(=O)N1CC(=O)N(CC(=O)Nc2ccc(Br)cc2)C1=S`, the inhibition (usually the drop in the measured response relative to a control, in per cent) is 15.7%.
For `Cc1ccc(S(=O)(=O)N(C)CC(=O)NCC(c2ccc(F)cc2)N2CCOCC2)cc1` (stereo not drawn) the value was 4.43%.
For `Cc1ccc(NC(=S)N2CCN(c3ncccn3)CC2)cc1C`, the inhibition was 0.78%.
For `O=C(c1c(F)cccc1Cl)N1CCN(S(=O)(=O)c2ccc3c(c2)OCCCO3)CC1` the value was 32.7% (active); for `O=C(c1c(F)cccc1F)N1CCN(S(=O)(=O)c2ccc3c(c2)OCCO3)CC1`, 15.2%; for `O=C(c1ccc(Cl)nc1)N1CCN(S(=O)(=O)c2ccc3c(c2)OCCO3)CC1`, 8.5%.
For the compound `Nc1nonc1-n1nnc(C(=O)N/N=C/c2ccc(Cl)cc2)c1-c1ccc2c(c1)OCO2`, the inhibition was 4.23%.
For `CN(C)CCOC1c2ccccc2-c2ccccc21` the value was 9.21%; for `Cc1ccccc1C(OCC(O)CN1CCCCC1CCO)c1ccccc1` (stereo not drawn), 1.17%; for `Cc1ccccc1C(OCCN(C)C)C1CCCCC1` (stereo not drawn), 98.7% (active).
With `Cc1ccc(S(=O)(=O)N2CCN(C(=O)CCC(=O)NC3CCCc4ccccc43)CC2)cc1` (stereo not drawn), the inhibition was 1.42%.
As for `CCOc1ccc(C(=O)N(Cc2ccc(N(C)C)cc2)C2CCS(=O)(=O)C2)cc1` (stereo not drawn), the figure is -0.33%.
Regarding `Cc1noc(C)c1CSCC(=O)Nc1nc2ccc(Oc3ccccc3)cc2s1`, the inhibition is -2.14%.
As for `Cc1noc(C)c1CSc1nnc2ccc3ccccc3n12`, the figure is 31.2% (active); as for `C=CCNC(=O)c1ccccc1SCc1c(C)noc1C`, -3.18%.
For `CC(C)(C)c1cnnn1-c1ccc([N+](=O)[O-])cc1` the value was -0.77%.
As for `CC1(C)C=C2[C@H]3CC[C@@H]4[C@@]5(C)CCC(=O)C(C)(C)[C@@H]5CC[C@@]4(C)[C@]3(C)CC[C@@]2(C(=O)O)CC1`, the figure is 0.2%; as for `COc1cc2c(cc1OC)C(C(=O)Nc1cc(C)c(OC)c(C)c1)CC(=O)N2` (stereo not drawn), -6.29%.
Turning to `CC(=O)Nc1ccc(N2C(=O)CCC2=O)cc1C`, the inhibition was 0.14%.
As for `O=C(CN1CCCCC1)N1c2ccccc2Sc2ccc(C(F)(F)F)cc21`, the inhibition is 98.8% (active).
For `O=C(CN1C(=O)/C(=C\c2ccc(C(F)(F)F)cc2)Sc2ccccc21)NCc1ccco1` the value was 18.4%; for `O=C(CSc1nc2ccccc2o1)N1c2ccccc2Sc2ccc(Cl)cc21`, -5.39%; for `O=C(CN1CCCCCC1)N1c2ccccc2Sc2ccc(C(F)(F)F)cc21`, 98.4% (active).
In the case of `O=C(CN1CCCCCC1)Nc1ccc(Cl)cc1F`, the inhibition is 7.56%.
`CCC(=O)Nc1cc(C(F)(F)F)ccc1N1CCCC1`: the inhibition is 4.4%.
As for `Cc1cc(-c2ccc(C)c(S(=O)(=O)NCCCN(Cc3ccccc3)C(C)C)c2)on1`, the figure is -8.38%.
As for `CN(C)CCNc1ccc(-c2n[nH]c(=O)c3ccccc23)cc1[N+](=O)[O-]`, the figure is 5.87%.
With `O=C(c1cc(C(=O)N2CCN(c3ccc(F)cc3)CC2)cc([N+](=O)[O-])c1)N1CCN(c2ccc(F)cc2)CC1`, the inhibition is 29.5% (active).
For `CC1CN(c2nc(-c3ccccc3)nnc2-c2ccccc2)CC(C)O1` (stereo not drawn) the value was 0.03%; for `CC(Sc1nnc(CNC(=O)c2ccccc2F)n1C)C(=O)Nc1nccs1` (stereo not drawn), 5.11%; for `O=C(CSc1nc(-c2ccccc2)cs1)Nc1cccc([N+](=O)[O-])c1`, 14.8%.
As for `Cc1ccc(-c2c[n+](CC(=O)Nc3ccccc3)c3n2CCC3)cc1`, the figure is 2.52%; as for `CCC(C(=O)OCCN(CC)CC)c1ccccc1` (stereo not drawn), 67.6% (active).
As to `CCOC(=O)c1ccc(N/C(=N/S(=O)(=O)c2ccccc2)c2ccccc2)cc1`, the inhibition was -3.7%.
Consider `CCOC(=O)CCP(=O)(O)C(O)(c1ccccc1)c1ccccc1`, for which the inhibition is -4.02%.
Take `COc1cccc(CNc2nc(NCc3cccs3)nc3ccsc23)c1`: the inhibition was 44.2% (active).
On to `Fc1ccc(COc2cccc(-c3n[nH]c(=S)o3)c2)cc1`, for which the inhibition was 8.85%.
For `CCCCC(=O)NNC(=S)NC(=O)C(c1ccccc1)c1ccccc1` the value was 28.1% (active); for `COc1ccc(C(=O)Cn2nnc(-c3ccc(N4CCOCC4)cc3)n2)cc1OC`, 16.5%; for `C[C@H](NS(=O)(=O)c1ccc(Cl)cc1)C(=O)OCC(=O)N1CCOCC1`, 14.1%.
For the compound `COc1ccc(NC(=O)COC(=O)c2ccc(NS(=O)(=O)/C=C/c3ccccc3)cc2)cc1`, the inhibition was 14.2%.
Turning to `CSc1ncc(C(=O)Nc2ccc(C)cc2C)c(C)n1`, the inhibition was 0.26%.
For `CCCNC(=O)N1CCN(C(=O)NCCC)CC1` the value was 8.13%; for `CCn1c(CNC(=O)c2cc(OC)c(OC)c(OC)c2)cc2cc(C)ccc21`, 48% (active); for `COc1ccc(S(=O)(=O)N(C)CC(=O)NCCCN2CCOCC2)cc1Cl`, 8.37%.
`CC(C)C(=O)Nc1nnc(Sc2ccc(N(C)C)cc2)s1`: the inhibition was -0.86%.
For `N#CC1(Nc2ccc(-c3ccc(Cl)cc3)cc2)CCCC1` the value was 16.1%; for `O=C(NCc1ccccc1)C1=C[C@H](C2CC2)C[C@H](OCc2ccc(CO)cc2)O1`, 8.59%.
As for `COc1ccc(CCNC(=O)CCc2ccccc2O)cc1OC`, the figure is -1.37%; as for `C=CCC1(CC=C)CCCN1C(=O)c1cc(COc2ccc(-n3cncn3)cc2)on1`, 41.9% (active); as for `COCCNC(=O)C1(C)CCCN(Cc2cccc(F)c2)C1` (stereo not drawn), 4.07%.
As for `O=C1NC[C@@H](Cc2ccc(O)cc2)N(CCc2cccc(F)c2)C1=O`, the figure is 10.1%.
Take `CC(C)c1nnc(NC(=O)C2CCCN2S(=O)(=O)c2ccc(Cl)cc2)s1` (stereo not drawn): the inhibition was -0.86%.
As for `Cc1cc2cc(CNC(=O)c3ccc(S(=O)(=O)N4CCOCC4)cc3)ccc2[nH]1`, the figure is 13.1%; as for `CCCc1cc(=O)[nH]c2nnc(SCC(=O)Nc3nnc(SCC)s3)n12`, 6.93%; as for `Cc1cc(CN(C)C(=O)c2cc(COc3ccc(C)c(C)c3)on2)n[nH]1`, -7.18%.
`CN(C)CCOC(=O)C(c1ccccc1)C1(O)CCCC1` (stereo not drawn): the inhibition is 98.1% (active).
For `N#C/C(=C\c1ccc(N2CCOCC2)o1)C(=O)N1CCOCC1`, the inhibition was 0.08%.
As to `OC(C#CCN1CCOCC1)(c1ccccc1)C1CCCCC1` (stereo not drawn), the inhibition is 7.29%.
For `CCCCn1nnnc1C(c1ccccc1)N1CCN(c2ccccc2OC)CC1` (stereo not drawn) the value was 2.03%; for `CCOC(=O)c1ccc(N=C2SC(C(=O)NC)CC(=O)N2CCc2ccccc2)cc1` (stereo not drawn), 3.02%.
For `CCOC(=O)C(CO)NC(=O)C1(NC(C)=O)CCCC1` (stereo not drawn) the value was 5.55%; for `CC(=O)NC(c1cccs1)c1cc(Br)c2cccnc2c1O` (stereo not drawn), -3.57%.
For `C=CC1=C(C(=O)O)N2C(=O)[C@@H](NC(=O)/C(=N/OCC(=O)O)c3csc(N)n3)[C@H]2SC1` the value was -2.27%; for `CCN(CC)C(=O)C1CCC(C)(C(=O)O)C1(C)C` (stereo not drawn), 8.62%; for `O=C(CSc1nn(-c2ccc(F)cc2)c(=S)s1)NC1CCS(=O)(=O)C1` (stereo not drawn), 2.55%.
Consider `CCCCCC1CCC(c2nnc(SCC(C)=O)o2)CC1` (stereo not drawn), for which the inhibition is -0.26%.
Take `COc1cc(OC)c2ccc(=O)oc2c1C(CCN1CCN(c2ccccc2)CC1)c1ccc2c(c1)OCO2` (stereo not drawn): the inhibition is 31.3% (active).
As for `COc1cc(C(=O)NCc2ccc(-n3cccc3)cc2)cc(OC)c1OC`, the figure is 21.1%; as for `S=C(Nc1ccc(Br)cc1)NC1CCN(Cc2ccccc2)CC1`, -2.81%; as for `O=c1[nH]c2ccccc2n1C1CCN(CCOc2ccccc2)CC1`, 8.05%.
In the case of `C#CCO[C@@H]1C[C@H](n2cnc3c(=O)[nH]c(NC(=O)C(C)C)nc32)O[C@@H]1CO`, the inhibition was 9.77%.
As to `CC(C)c1ccc(NC(=O)COC(=O)c2ccc(CN3CCCC3=O)cc2)cc1`, the inhibition was 11.4%.
As for `CN1CCC[C@@H]1CCO[C@](C)(c1ccccc1)c1ccc(Cl)cc1`, the inhibition was 98.5% (active).
`COc1cccc(COC(=O)C2CCN(S(=O)(=O)c3ccc(Cl)cc3)CC2)c1OC`: the inhibition is 10.6%.
As for `CCCN(CCc1ccccc1)C1CCc2c(O)cccc2C1` (stereo not drawn), the figure is 2.43%.
On to `COc1ccc(CCNC2=C(Cl)C(=O)N(Cc3ccccc3)C2=O)cc1OC`, for which the inhibition was 31.8% (active).
With `CCCCN1C(N)=NC[C@@H]1CC1CCCCC1`, the inhibition was 0.65%.
As to `CCN1/C(=C\c2ccc3ccccc3[n+]2CC)Sc2cc(C)ccc21`, the inhibition was 48.1% (active).
Consider `CCN(C(=O)CSc1nc2ccccc2n1CC)C1CCS(=O)(=O)C1` (stereo not drawn), for which the inhibition was -0.58%.
As for `Cc1cccc(N2CCN(S(=O)(=O)c3ccc(-c4cc(C)no4)s3)CC2C)c1` (stereo not drawn), the figure is -1.63%.
On to `CC1(C(=O)Nc2ccccc2Br)CCN1C(=O)CC1CC1` (stereo not drawn), for which the inhibition is 4.22%.
For `OC(c1ccccc1)(c1ccccc1)C1CCN(CCCOc2ccccc2)CC1` the value was 97.1% (active); for `COc1ccc(CCNc2cc(C)nc3c(-c4ccc(Cl)cc4)c(C)nn23)cc1OC`, 0.85%.
For `Cc1ccc(CNC(=O)CCNS(=O)(=O)c2ccc(Br)s2)cc1` the value was -7.85%; for `COc1ccc(NC(=O)CC2C(=O)NC3CCCCC3N2C(=O)c2ccc(F)cc2)cc1` (stereo not drawn), 23.2%.
With `CC(C)(C)NCc1cc(Br)ccc1OC1CCCC1`, the inhibition is -2.57%.
Turning to `CCN(CC)S(=O)(=O)c1ccc(N(C)Cc2ccc(C(F)(F)F)cc2)nc1`, the inhibition was 29% (active).
Turning to `COc1ccc(-c2[nH]ncc2CN(C)Cc2cccnc2)c(F)c1`, the inhibition is -5.23%.
As for `CCN1CCC(O)(/C=C/c2ccc(C)cc2)C(C(=O)/C=C/c2ccc(C)cc2)C1` (stereo not drawn), the figure is 5.72%; as for `COc1ccc(CN(C)C(=O)Cc2c[nH]c3ccccc23)c(OC)c1OC`, 1.21%.
As to `CSc1ncccc1C(=O)OCC(=O)N1CCOCC1`, the inhibition is -6.57%.
`CN(Cc1ccc(CNC[C@H]2O[C@@H](n3cnc4c(N)ncnc43)[C@H](O)[C@@H]2O)o1)S(C)(=O)=O`: the inhibition was -3.06%.

Values taken from PubChem BioAssay AID624040 (The Scripps Research Institute Molecular Screening Center, 2012).
